PubChem BioAssay (NCI)
About 83,000 compounds went through this panel and 20% of them were active in at least one assay; those are over-represented in the sample as a whole.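 Single-concentration screen, 48 h exposure, 96-well plates. Endpoint: percent growth. Below 10 = active.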 Unmarked numbers belong to inactive results. Calls of active or inactive are those of the source.

Key:
Experiment in all cases: NCI-60 one-dose screen, 48 h (100 = growth as untreated, 0 = no growth, -100 = all killed)
Conditions in all cases: 10 µM unless noted
NCI-H23 lung = tested on: NCI-H23 lung
NCI-H226 lung = tested on: NCI-H226 lung
NCI-H322M lung = tested on: NCI-H322M lung
HOP-62 NSCLC = tested on: HOP-62 NSCLC
NCI-H460 lung = tested on: NCI-H460 lung
HOP-92 NSCLC = tested on: HOP-92 NSCLC
NCI-H522 lung = tested on: NCI-H522 lung
A549/ATCC NSCLC = tested on: A549/ATCC NSCLC
786-0 renal = tested on: 786-0 renal
COLO 205 colon = tested on: COLO 205 colon

Row | Structure (SMILES) | growth (NCI-H23 lung) | growth (NCI-H226 lung) | growth (NCI-H322M lung) | growth (HOP-62 NSCLC) | growth (NCI-H460 lung) | growth (HOP-92 NSCLC) | growth (NCI-H522 lung) | growth (A549/ATCC NSCLC) | growth (786-0 renal) | growth (COLO 205 colon)
1 | O=C(NCC(c1ccsc1)N1CCCCCC1)c1ccc(C(F)(F)F)cc1 (stereo not given) | 93% | 91.9% | 99.9% | 113% | 100% | 99% | 92.8% | 96.5% | 96.9% | 102%
2 | COc1cc(-c2nc(-c3nc4cc(C(=O)c5ccccc5)ccc4[nH]3)cc3c2[nH]c2ccccc23)cc(OC)c1OC | 104% | 91.1% | 99.4% | 97.7% | 95.6% | 82.5% | 90.6% | 75.9% | 97.3% | 97.7%
3 | COc1cccc2nc(Nc3cccc(NC(=O)c4cc(N5CCOCC5)cc(C(F)(F)F)c4)c3)ccc12 | 78.4% | 47.8% | 68.6% | 78.6% | 49.2% | 47.9% | 81.3% | 37.3% | 65.8% | 62.5%
4 | COc1ccc([C@@H]2[C@@H](Oc3ccccc3)C(=O)N2c2cc(OC)c(OC)c(OC)c2)cc1F | 16.5% | 41.5% | 33.4% | 14% | 7.22% (active) | 42% | -26.1% (active) | 13.4% | 5.88% (active) | -41.2% (active)
5 | COc1ccc(NC(=O)/C=C/c2ccc(Cl)c(Cl)c2)cn1 | 84.7% | 68.3% | 91.6% | 90.1% | 99% | 87.1% | 79.9% | 79.1% | 85.6% | 101%
6 | CN(C)c1ccc(N2Cc3ccccc3OC3=C2C(=O)c2c(O)ccc(O)c2C3=O)cn1 | -36.7% (active) | 6.21% (active) | -7.76% (active) | -45.8% (active) | 1.55% (active) | -65.2% (active) | -54.2% (active) | -19.7% (active) | -88.9% (active) | -81.9% (active)
7 | CN1CCN(Cc2ccc(NC(=O)c3cncc(C#Cc4cnc5cccnn45)c3)cc2C(F)(F)F)CC1 | -7.84% (active) | -3.9% (active) | 6.52% (active) | -6.79% (active) | -12.6% (active) | -9.42% (active) | -37.1% (active) | 4.87% (active) | 6.51% (active) | -48.1% (active)
8 | COc1ccc(C(=O)c2c(N)nc3n2CCCC3)cc1OC | 109% | 96.9% | 96.2% | 102% | 105% | 118% | 81.7% | 102% | 100% | 107%
9 | Fc1ccc(-c2ccnc3nc(-c4ccncc4)nn23)cc1 | 112% | 102% | 99.4% | 113% | 104% | 120% | 107% | 98.4% | 88.8% | 108%
10 | Cc1ccc(NC(=O)c2[nH]c(SCCN(C)C)nc2-c2ccc(F)cc2)cc1C#Cc1cnc2cccnn12 | 66.7% | 55.9% | 48.1% | -8.9% (active) | -69.4% (active) | 80.4% | 1.49% (active) | 5.21% (active) | -67.1% (active) | 81.1%
11 | CO[C@@]12[C@@H]3NC3CN1C1=C(C(=O)C(N)=C(C)C1=O)[C@@H]2COC(N)=O (stereo not given in full) | -3.61% (active) | -5.36% (active) | 14.4% | 19.2% | -18.9% (active) | 12.8% | -9.07% (active) | -61% (active) | -3.82% (active) | -0.289% (active)
12 | CN(C)CCOc1nc2c3cccnc3cc(-c3cccc(Cl)c3)c2c2ncccc12 | 31.2% | 40.5% | 44.9% | 44.4% | -49.8% (active) | 42.7% | 34.1% | 22% | 21.8% | -65.4% (active)
13 | O=C1CC2(O)CSc3nc(=O)cc(n32)N1 (stereo not given) | 107% | 98.6% | 93.2% | 112% | 104% | 105% | 102% | 96.5% | 99.6% | 103%
14 | COCCOCCOCc1n(Cc2ccc3ccccc3n2)c2ccccc2[n+]1Cc1ccc2ccccc2c1 | 1.03% (active) | 28.1% | 26.8% | 11.7% | 7.94% (active) | -18.2% (active) | 0.793% (active) | 22.5% | 21.2% | -73.3% (active)
15 | NC(=O)c1noc(C(=O)c2ccccc2)c1N | 101% | 89.8% | 104% | 114% | 102% | 107% | 80.4% | 89.1% | 97.9% | 111%
16 | FC(F)(F)c1ccc(/C=N/Nc2nnc3n2N=C(c2ccc(Cl)cc2)CS3)cc1 | 64.8% | 20.7% | 60.9% | 16.4% | 43.9% | 3.52% (active) | 58.1% | 51.7% | 27.6% | 89.3%
17 | Cc1ccc(CSCc2ccc(C(=O)NC3CC3)o2)cc1 | 82% | 105% | 80.8% | 109% | 52.2% | 75.2% | 43.5% | 45.3% | 91.6% | 63.7%
18 | NS(=O)(=O)c1ccc(N2N=C(c3ccc(Br)cc3)CC2c2cn(-c3ccccc3)nc2-c2ccc(Cl)cc2)cc1 (stereo not given) | 88.3% | 103% | 92.5% | 98.2% | 81.6% | 157% | 89.9% | 76.8% | 97.9% | 86.3%
19 | CC1(C)CC[C@]2(C(=O)N3CCNCC3)CC[C@]3(C)C(=CC[C@@H]4[C@@]5(C)CCC(=O)C(C)(C)[C@@H]5CC[C@]43C)[C@@H]2C1 | 103% | 99.4% | 108% | 97.3% | 109% | 109% | 94.5% | 102% | 102% | 105%
20 | COc1ccc2[nH]c(C(=O)OCc3ccc4cccc(O)c4n3)cc2c1 | -3.84% (active) | -68.1% (active) | 62.7% | 35% | 7.31% (active) | -78.2% (active) | -66.9% (active) | 21.2% | -76.1% (active) | -69.1% (active)
21 | CNC(=O)c1ccccc1Sc1ccc2c(/C=C/c3ccccn3)n[nH]c2c1 | 47.5% | 20.9% | 34.9% | 24.3% | 20.2% | 9.47% (active) | 24.2% | 28.6% | 44% | 3.49% (active)
22 | COc1ccc(-c2nsc3c2NC(=O)CC3c2ccc3c(c2)OCO3)cc1 (stereo not given) | 35.1% | 68.4% | 43.9% | 31.2% | 19.1% | 2.96% (active) | -30.1% (active) | 26.6% | 57.5% | -14.4% (active)
23 | CCCCCCCCNC(C)C(O)c1ccc(SC(C)C)cc1 (stereo not given) | 74.2% | 96% | 87.9% | 85% | -37.7% (active) | -28.1% (active) | 12.1% | 98.8% | -14.9% (active) | 4.17% (active)
24 | C#CCNC(=S)N/N=C(\C)c1ccccn1 | 20.1% | 5% (active) | -4.06% (active) | 26.5% | 4% (active) | 52.4% | 43.9% | 23.9% | 4.03% (active) | 19.6%
25 | CC1(C)C2CCC(O)(C(=O)O)C1C2 (stereo not given) | 113% | 113% | 95.9% | 113% | 116% | 117% | 117% | 111% | 107% | 127%
26 | Nc1c(C(=O)Nc2cccc(Cl)c2)sc2ncc(Br)cc12 | 79.5% | 83.5% | 59.4% | 75.4% | 28.8% | 78.5% | 65.2% | 34.6% | 76.1% | 85.1%
27 | COC(=O)C(CCC(=O)CCl)N1C(=O)c2ccccc2C1=O (stereo not given) | 79.1% | 70.1% | 91.7% | 79.9% | 90.1% | 49.7% | -15.1% (active) | 104% | 60.3% | 87.8%
